# Measurements from PubChem BioAssay.
# Several values for one entry are separate records, joined by “and”; a condition that tells them apart may be missing. Identical values can stand only once. This is one part of the list. Results filed as inconclusive are left out. Activity calls are given as the source filed them.
# What was measured:
# [1] = inhibitors of TNFa-induced NFkB p65 translocation, primary screen, imaging, HUVEC, MLSMR starter and 10KST1 sets (AID 438;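 active means inhibition above 20% together with a positive visual image hit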;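 further: compound added about 3h40 before a 20 min TNFalpha stimulation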;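 on inhibition: signal is the nuclear over cytoplasmic p65 intensity ratio per well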); details: HUVEC TNFa-induced p65 nuclear translocation; cell count: measured here: nuclei count (cytotoxicity indicator), at 2.08 µM unless noted; inhibition: at 2 µM, stronger effect = higher value unless noted
# [2] = reduction of polyQ htt aggregates in cells – imaging, exon1htt(103Q)mCFP cells, high-content imaging, primary screen (AID 483;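 active means visual image review flags a hit and inhibition of aggregation exceeds 20%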;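 further: compound exposure lasted 3 days before fixation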;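 on nuclei count: percent of the per-plate median nuclei count of sample wells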); details: exon1htt(103Q)mCFP cell line, aggregate imaging, at 2 µM; inhibition of aggregation: stronger effect = higher value; nuclei count: measured here: cell count, toxicity
# [3] = endothelial E-selectin expression blockers – imaging, HUVEC, immunofluorescence, MLSMR starter and 10KST1 sets, primary screen (AID 487;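 active means visually confirmed hit in the image check and inhibition above 20%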;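 on inhibition: signal is fraction of cell area covered by stained E-selectin grains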;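 on nuclei count: 100% = median nuclei count of all wells on the same plate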); details: HUVEC TNFalpha-induced E-selectin immunofluorescence imaging, at 2 µM; inhibition: stronger effect = higher value; nuclei count: measured here: cell number, toxicity
# [4] = Primary imaging screen for DUSP6 inhibitors that restore phospho-Erk in transfected HeLa cells, chemical complementation (AID 609;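 active means compounds giving at least 50% inhibition in the cell-based MKP-3 phosphatase rescue imaging test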;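 on inhibition: phospho-Erk level distribution per well compared with pooled transfected vehicle control wells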); details: HeLa MKP-3 transfected, phospho-Erk imaging KS statistic, at 10 µM
# [5] = target: Dual specificity protein phosphatase 6 (Homo sapiens) (UniProt Q16828); experiment: as above; details: HeLa MKP-3 transfected, phospho-Erk imaging KS statistic, at 10 µM, stronger effect = higher value
# [6] = target: Voltage-gated potassium channel subunit beta-2 (Rattus norvegicus) (UniProt P62483); experiment: inhibitors of rat Kvbeta2 reductase activity – biochemical, NADPH fluorescence, primary screen (AID 622;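 active means fluorescence slope higher than the sample average by over 3 SD, cut at about -0.22 in these data, passing the limit was not always enough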;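 further: slope of raw intensity against log time taken from 70 to 1610 s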); details: recombinant KvBeta, 4-cyanobenzaldehyde reduction, at 10 µM, stronger effect = higher value
# [7] = target: Voltage-gated potassium channel subunit beta-2 (Rattus norvegicus) (UniProt P62483); experiment: enhancers of rat Kvbeta2 NADPH turnover – biochemical, NADPH fluorescence, primary screen (AID 623;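 active means NADPH fluorescence slope more negative than the mean of all samples by about 3 SD, 99.7% confidence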;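 further: fluorescence intensity change per second fitted from 20 to 320 s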); details: Recombinant KvBeta, NADPH fluorescence decrease slope, 10 min; at 10 µM; stronger effect = lower value
# [8] = target: Alpha-2C adrenergic receptor (Homo sapiens) (UniProt P18825); experiment: compounds altering alpha2C-coupled GIRK flux – cell-based, HEK293 alpha2C/GIRK1/2, thallium flux, primary screen (AID 624;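 active means fluorescence slope after compound addition differing from the mean of all screened samples at 99.7% confidence, in either direction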;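 further: slope of fluorescence ratio to pre-addition baseline per second over 15 to 24 s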); details: thallium flux BTC fluorescence, at 10 µM, actives lie on both sides
# [9] = inhibitors of larval lipid processing in zebrafish, primary screen, whole organism, PED6 fluorescence, gall bladder and intestine (AID 686;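 active means a full or partial loss of lipid-probe fluorescence in the fish gall bladder, intestine or both, judged by eye; inactive means no fluorescence loss, or compound toxic to the fish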;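 further: larvae 5 to 7 days old with five fish per well; signal comes from phospholipase A2 cleavage of quenched PED6 carried via bile; overnight exposure to compound and PED6 before scoring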); details: Zebrafish larvae PED6 lipid processing, fluorescence scoring
# [10] = loss of swimming-algae plug formation – whole organism, Chlamydomonas reinhardtii, WT vs cilia-less mutant, absorbance, 96-well, primary screen (AID 463189); details: Chlamydomonas reinhardtii gravitaxis, OD600 absorbance, 2 days; at 10 µM; stronger effect = higher value;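 further: 0% = wild type cc124 cells in DMSO and 100% = ciliumless bld1 mutant cells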
# [11] = blockers of RIG-like receptor reporter activation – cell-based, Sendai virus stimulus, luciferase, 10K MLSCN set, TLR/RLR signaling modifier project, primary screen (AID 602276;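 active means inhibition at or above 50% at 10 µM; inactive means inhibition below 50%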;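 further: firefly luciferase from ISG56 promoter only with Renilla not read in this screen; 0% = Sendai virus plus DMSO and 100% = medium plus DMSO without virus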); details: HEK293 RL24 IRF3 luciferase reporter, at 10 µM, stronger effect = higher value
# [12] = TLR3 IRF3 reporter activation blockers – cell-based, poly I:C stimulus, luciferase, 10K MLSCN set, primary screen (AID 602277;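 active means inhibition of the reporter signal at or above 50%; inactive means inhibition below 50%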); details: HEK293-TLR3 RL24 IRF3 luciferase reporter, at 10 µM, stronger effect = higher value
# [13] = target: Muscarinic acetylcholine receptor M4 (Homo sapiens) (UniProt P08173); experiment: M4-linked GIRK flux change, two-sided – cell-based, HEK293 M4/GIRK, thallium flux, BTC-AM, M4 allosteric agonist project, primary screen (AID 625;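 active means fluorescence slope after compound addition differing from the mean of all tested samples at 99.7% confidence, mostly higher but some lower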;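 further: thallium influx through GIRK channels coupled to M4 in HEK293 cells with BTC-AM dye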); details: at 10 µM, actives lie on both sides
# [14] = target: Solute carrier family 12 member 5 (Homo sapiens) (UniProt Q9H2X9); experiment: retest of KCC2 transport modulators without sodium – cell-based, HEK293 KCC2, thallium flux, secondary assay, confirmation (AID 1713;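 active means thallium flux slope above the same plate's solvent-only control mean plus 3 SD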); details: FluoZin2 fluorescence, at 10 µM, stronger effect = higher value
# PubChem AID 1714 = details: HEK293-KCC2 + bumetanide/ouabain, thallium flux FluoZin2; at 10 µM; stronger effect = higher value
# [15] = target: Solute carrier family 12 member 5 (Homo sapiens) (UniProt Q9H2X9); experiment: retest of KCC2 transport modulation, ouabain-free – cell-based, HEK293 KCC2, thallium flux, FluoZin2, secondary assay 2, confirmation (AID 1715;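 active means thallium flux slope more than 3 SD above or below the plate's solvent-only control mean, mostly below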;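 further: raw slope with 0.1% DMSO as baseline and bumetanide as block control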); details: HEK293-KCC2, thallium flux FluoZin2 fluorescence; at 10 µM; actives lie on both sides
# [16] = compound effects on native HEK Tl+ uptake – HEK cells, counterscreen 1, counter-screen for KCC2 modulator project, confirmation (AID 1716;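 active means thallium flux rate significantly above the same plate's solvent-only control wells, beyond their mean plus 3 SD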); details: HEK293 parental cells, thallium flux FluoZin2, ouabain; at 10 µM; baseline-ratio fluorescence slope, 10–20 s after thallium
# [17] = target: Solute carrier family 12 member 5 (Homo sapiens) (UniProt Q9H2X9); experiment: modulation of KCC2 thallium flux in HEK cells – cell-based, ouabain, retest, confirmation (AID 1717;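 active means thallium flux slope beyond 3 SD from same-plate DMSO control mean in most replicates, usually higher, sometimes lower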;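 further: slope of initial-normalized fluorescence between seconds 10 and 20 after thallium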); details: HEK293-KCC2, thallium flux FluoZin2 fluorescence, at 10 µM, bidirectional: low = inhibitor, high = activator
# [18] = native HEK Tl+ uptake effects, second counter-screen – HEK cells, counterscreen 2, counter-screen for KCC2 modulator project, confirmation (AID 1718;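 active means thallium flux slope above the same plate's solvent-control mean plus 3 SD in both duplicate wells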;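 further: run without ouabain in cells lacking the KCC2 cotransporter; slope of fluorescence scaled to its starting value between 10 and 20 s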); details: HEK293 parental, thallium flux FluoZin-2 fluorescence slope; at 10 µM
# [19] = measured here: cell density z-score
# [20] = measured here: nuclear c-Myc green intensity z-score
# [21] = measured here: nuclear pErk red intensity z-score, stronger effect = higher value
# Alpha-2C adrenergic receptor (Homo sapiens), sequence (P18825 whole entry, looked up): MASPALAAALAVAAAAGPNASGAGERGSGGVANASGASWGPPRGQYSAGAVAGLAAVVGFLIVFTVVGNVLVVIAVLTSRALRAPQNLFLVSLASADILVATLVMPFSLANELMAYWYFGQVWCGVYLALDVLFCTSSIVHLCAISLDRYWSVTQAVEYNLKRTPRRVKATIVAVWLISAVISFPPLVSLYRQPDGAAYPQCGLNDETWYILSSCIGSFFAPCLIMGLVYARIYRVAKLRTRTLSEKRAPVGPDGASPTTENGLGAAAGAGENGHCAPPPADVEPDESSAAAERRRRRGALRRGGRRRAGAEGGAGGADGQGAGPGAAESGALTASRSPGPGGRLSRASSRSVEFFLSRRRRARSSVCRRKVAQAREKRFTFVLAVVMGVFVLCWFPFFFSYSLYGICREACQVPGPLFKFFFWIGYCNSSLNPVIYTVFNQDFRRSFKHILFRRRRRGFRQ
# Dual specificity protein phosphatase 6 (Homo sapiens), sequence (Q16828 whole entry, looked up): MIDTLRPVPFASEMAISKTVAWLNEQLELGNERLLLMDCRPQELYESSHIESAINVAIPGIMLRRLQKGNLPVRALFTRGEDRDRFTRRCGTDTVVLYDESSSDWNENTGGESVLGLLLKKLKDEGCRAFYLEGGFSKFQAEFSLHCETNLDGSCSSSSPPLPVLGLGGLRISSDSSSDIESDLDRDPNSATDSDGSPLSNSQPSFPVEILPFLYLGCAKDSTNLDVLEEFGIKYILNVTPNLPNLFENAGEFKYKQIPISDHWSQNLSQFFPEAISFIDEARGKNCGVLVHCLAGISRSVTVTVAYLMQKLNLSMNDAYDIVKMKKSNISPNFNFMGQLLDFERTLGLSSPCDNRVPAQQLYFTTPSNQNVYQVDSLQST
# Voltage-gated potassium channel subunit beta-2 (Rattus norvegicus), sequence (P62483 whole entry, looked up): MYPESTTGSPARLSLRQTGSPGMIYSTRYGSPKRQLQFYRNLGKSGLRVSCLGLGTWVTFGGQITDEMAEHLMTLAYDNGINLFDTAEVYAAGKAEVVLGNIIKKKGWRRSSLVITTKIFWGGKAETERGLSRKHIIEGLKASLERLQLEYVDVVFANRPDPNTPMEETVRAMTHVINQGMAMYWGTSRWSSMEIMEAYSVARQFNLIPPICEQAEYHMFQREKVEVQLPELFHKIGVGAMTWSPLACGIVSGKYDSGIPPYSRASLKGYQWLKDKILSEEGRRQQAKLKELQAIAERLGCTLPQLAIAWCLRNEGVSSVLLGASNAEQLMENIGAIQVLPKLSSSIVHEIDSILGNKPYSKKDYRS
# Muscarinic acetylcholine receptor M4 (Homo sapiens), sequence (P08173 whole entry, looked up): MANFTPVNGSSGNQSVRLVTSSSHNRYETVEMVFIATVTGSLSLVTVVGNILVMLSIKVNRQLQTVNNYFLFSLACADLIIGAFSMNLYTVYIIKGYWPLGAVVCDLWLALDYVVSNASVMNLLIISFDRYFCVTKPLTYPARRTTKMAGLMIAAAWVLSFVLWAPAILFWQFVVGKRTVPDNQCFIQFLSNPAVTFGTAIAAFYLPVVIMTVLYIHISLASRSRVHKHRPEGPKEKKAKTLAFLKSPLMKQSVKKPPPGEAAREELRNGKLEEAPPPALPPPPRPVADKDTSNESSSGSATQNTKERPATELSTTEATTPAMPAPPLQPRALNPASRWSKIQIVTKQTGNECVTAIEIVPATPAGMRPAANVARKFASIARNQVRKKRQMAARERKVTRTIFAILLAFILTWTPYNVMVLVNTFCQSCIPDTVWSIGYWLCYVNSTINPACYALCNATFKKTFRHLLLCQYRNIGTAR
# Solute carrier family 12 member 5 (Homo sapiens), sequence (Q9H2X9 whole entry, looked up): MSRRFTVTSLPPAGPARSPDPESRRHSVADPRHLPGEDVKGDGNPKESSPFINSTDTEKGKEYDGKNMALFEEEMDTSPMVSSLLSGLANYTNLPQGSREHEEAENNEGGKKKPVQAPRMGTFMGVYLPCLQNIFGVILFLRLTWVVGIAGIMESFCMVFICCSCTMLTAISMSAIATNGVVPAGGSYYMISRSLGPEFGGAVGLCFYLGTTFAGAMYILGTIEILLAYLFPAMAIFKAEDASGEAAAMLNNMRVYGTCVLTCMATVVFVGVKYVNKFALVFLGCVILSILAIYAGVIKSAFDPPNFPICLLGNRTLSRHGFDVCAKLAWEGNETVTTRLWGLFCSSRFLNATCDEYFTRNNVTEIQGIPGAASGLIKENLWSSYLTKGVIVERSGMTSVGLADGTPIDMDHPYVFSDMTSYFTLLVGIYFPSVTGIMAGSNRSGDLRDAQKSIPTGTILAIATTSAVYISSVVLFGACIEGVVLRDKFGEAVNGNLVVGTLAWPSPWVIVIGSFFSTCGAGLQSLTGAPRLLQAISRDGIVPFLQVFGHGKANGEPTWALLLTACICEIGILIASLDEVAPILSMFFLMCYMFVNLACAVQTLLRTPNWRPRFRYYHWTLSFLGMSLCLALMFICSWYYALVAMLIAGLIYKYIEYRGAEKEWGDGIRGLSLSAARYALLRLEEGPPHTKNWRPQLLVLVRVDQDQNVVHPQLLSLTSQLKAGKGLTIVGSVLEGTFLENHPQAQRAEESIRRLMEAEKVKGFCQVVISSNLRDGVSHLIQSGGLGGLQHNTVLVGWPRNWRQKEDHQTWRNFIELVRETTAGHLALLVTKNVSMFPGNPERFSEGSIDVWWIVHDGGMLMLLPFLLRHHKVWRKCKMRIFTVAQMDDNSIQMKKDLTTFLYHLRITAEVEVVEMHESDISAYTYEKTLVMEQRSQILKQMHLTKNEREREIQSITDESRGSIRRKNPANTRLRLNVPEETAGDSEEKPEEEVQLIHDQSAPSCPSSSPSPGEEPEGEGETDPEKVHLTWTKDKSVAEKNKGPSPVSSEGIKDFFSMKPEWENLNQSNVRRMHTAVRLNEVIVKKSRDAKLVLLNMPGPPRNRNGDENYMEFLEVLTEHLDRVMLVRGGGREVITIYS
smiles,measurement,setting,value
CCOC(=O)c1cc2c(cn1)[nH]c1ccccc12,cell count,[1],594
same,inhibition,[1],-2.5% (inactive)
same,inhibition of aggregation,[2],2% (inactive)
same,nuclei count,[2],102%
same,inhibition,[3],-12.8% (inactive)
same,nuclei count,[3],110%
same,z-score,[4]; [19],-0.332
same,z-score,[4]; [20],-1.06
same,z-score,[4]; [21],-1.1
same,inhibition,[5],1.48% (inactive)
same,fluorescence slope,[6],-0.368 (inactive)
same,NADPH fluorescence slope,[7],7.4e-07 (inactive)
same,slope,[8],0.00544 (inactive)
same,outcome,[9],inactive
same,inhibition,[10],-6.97% (inactive)
same,inhibition,[11],-4.33% (inactive)
same,inhibition,[12],-27.3% (inactive)
CC1=C(C(=O)OC(C)C)[C@]2(C(=O)N(CC(N)=O)c3ccccc32)C(C#N)=C(N)O1,cell count,[1],568
same,inhibition,[1],-7.6% (inactive)
same,inhibition of aggregation,[2],-10.5% (inactive)
same,nuclei count,[2],87.4%
same,inhibition,[3],-47.2% (inactive)
same,nuclei count,[3],126%
same,z-score,[4]; [19],1.04
same,z-score,[4]; [20],-0.385
same,z-score,[4]; [21],-1.8
same,inhibition,[5],-0.624% (inactive)
same,fluorescence slope,[6],-0.435 (inactive)
same,NADPH fluorescence slope,[7],-5.8e-05 (inactive)
same,slope,[8],0.00458 (inactive)
same,fluorescence slope,[13],0.00529 (inactive)
same,outcome,[9],inactive
same,inhibition,[10],1.76% (inactive)
same,inhibition,[11],15.6% (inactive)
same,inhibition,[12],21.9% (inactive)
O=c1[nH]c(=O)n(CCc2ccccc2)c(O)c1C=NCCN1CCNCC1,cell count,[1],554
same,inhibition,[1],-4% (inactive)
same,inhibition of aggregation,[2],-1.9% (inactive)
same,nuclei count,[2],109%
same,inhibition,[3],-30.7% (inactive)
same,nuclei count,[3],123%
same,z-score,[4]; [19],-0.452
same,z-score,[4]; [20],-0.273
same,z-score,[4]; [21],-0.327
same,inhibition,[5],-3.5% (inactive)
same,fluorescence slope,[6],-0.348 (inactive)
same,NADPH fluorescence slope,[7],2e-05 (inactive)
same,slope,[8],0.0061 (inactive)
same,outcome,[9],inactive
same,inhibition,[10],-4.22% (inactive)
same,inhibition,[11],18.3% (inactive)
same,inhibition,[12],21.6% (inactive)
CN1C(=O)CN=C(c2ccc(Cl)cc2)c2cc(Cl)ccc21,cell count,[1],702
same,inhibition,[1],-2.8% (inactive)
same,inhibition of aggregation,[2],-25.6% (inactive)
same,nuclei count,[2],108%
same,inhibition,[3],-88.1% (inactive)
same,nuclei count,[3],128%
same,z-score,[4]; [19],0.107
same,z-score,[4]; [20],-0.617
same,z-score,[4]; [21],0.523
same,inhibition,[5],-6.41% (inactive)
same,fluorescence slope,[6],-0.442 (inactive)
same,NADPH fluorescence slope,[7],-4.1e-05 (inactive)
same,slope,[8],0.00345 (inactive)
same,outcome,[9],inactive; toxic
same,inhibition,[10],-0.225% (inactive)
same,inhibition,[11],0.552% (inactive)
same,inhibition,[12],32% (inactive)
Nc1ccc(C2(c3ccc(N)cc3)CN3CCC2CC3)cc1,cell count,[1],688
same,inhibition,[1],-0.7% (inactive)
same,inhibition of aggregation,[2],1.5% (inactive)
same,nuclei count,[2],104%
same,inhibition,[3],-49.8% (inactive)
same,nuclei count,[3],138%
same,z-score,[4]; [19],-0.8
same,z-score,[4]; [20],0.409
same,z-score,[4]; [21],-0.625
same,inhibition,[5],1.12% (inactive)
same,fluorescence slope,[6],-0.502 (inactive)
same,NADPH fluorescence slope,[7],-3e-05 (inactive)
same,slope,[8],0.00562 (inactive)
same,fluorescence slope,[13],0.00533 (inactive)
same,outcome,[9],inactive
same,inhibition,[10],8.44% (inactive)
same,inhibition,[11],2.43% (inactive)
same,inhibition,[12],13.5% (inactive)
CC1=NOC2(C)Nc3ncnn3C(c3ccccc3)C12 (configuration not stated),cell count,[1],604
same,inhibition,[1],-11.4% (inactive)
same,inhibition of aggregation,[2],21% (inactive)
same,nuclei count,[2],85%
same,inhibition,[3],-129% (inactive)
same,nuclei count,[3],145%
same,z-score,[4]; [19],0.203
same,z-score,[4]; [20],0.546
same,z-score,[4]; [21],1.46
same,inhibition,[5],1.98% (inactive)
same,fluorescence slope,[6],-0.454 (inactive)
same,NADPH fluorescence slope,[7],-5.1e-05 (inactive)
same,slope,[8],0.00521 (inactive)
same,fluorescence slope,[13],0.00509 (inactive)
same,outcome,[9],inactive
same,inhibition,[10],2.9% (inactive)
same,inhibition,[11],-5.02% (inactive)
same,inhibition,[12],6.14% (inactive)
O=C(CSC1c2ccccc2-c2ccccc21)N/N=C/c1ccccc1,normalised thallium flux (F/F0 slope),[14],0.00922 (inactive)
same,normalized thallium flux,PubChem AID 1714,0.00567 (inactive)
same,normalized thallium flux,[15],0.0321 (inactive)
same,thallium flux rate (normalised fluorescence),[16],0.00741 (inactive)
same,"raw Tl+ flux slope (below DMSO = inhibition, above = activation)",[17],0.02 (inactive)
same,thallium flux slope,[18],0.0112 (active)
c1ccc2c(c1)[nH]c1cnccc12,cell count,[1],584
same,inhibition,[1],-5.4% (inactive)
same,inhibition of aggregation,[2],-8.3% (inactive)
same,nuclei count,[2],86.9%
same,inhibition,[3],-52.4% (inactive)
same,nuclei count,[3],113%
same,z-score,[4]; [19],0.863
same,z-score,[4]; [20],-0.369
same,z-score,[4]; [21],0.512
same,inhibition,[5],-10.4% (inactive)
same,fluorescence slope,[6],-0.166 (active)
same,NADPH fluorescence slope,[7],2.2e-05 (inactive)
same,slope,[8],0.00469 (inactive)
same,outcome,[9],inactive
same,inhibition,[10],6.75% (inactive)
same,inhibition,[11],2.27% (inactive)
same,inhibition,[12],16.3% (inactive)
Cc1ccc(C)c(C2(O)CC(C)N(C)CC2C)c1 (configuration not stated),cell count,[1],530
same,inhibition,[1],1.6% (inactive)
same,inhibition of aggregation,[2],-5.5% (inactive)
same,nuclei count,[2],99.7%
same,inhibition,[3],-53.3% (inactive)
same,nuclei count,[3],111%
same,z-score,[4]; [19],-0.226
same,z-score,[4]; [20],0.594
same,z-score,[4]; [21],-0.947
same,inhibition,[5],5.35% (inactive)
same,fluorescence slope,[6],-0.458 (inactive)
same,NADPH fluorescence slope,[7],-4.2e-05 (inactive)
same,fluorescence slope,[13],0.00518 (inactive)
same,outcome,[9],inactive
same,inhibition,[10],-6.61% (inactive)
same,inhibition,[11],-14.7% (inactive)
same,inhibition,[12],94.6% (active)
CC[C@@H](CO)NC(=O)[C@@H]1C=C2c3cccc4c3c(cn4C)C[C@H]2N(C)C1,cell count,[1],540
same,inhibition,[1],-4.2% (inactive)
same,inhibition of aggregation,[2],-7.9% (inactive)
same,nuclei count,[2],89.4%
same,inhibition,[3],-32.5% (inactive)
same,nuclei count,[3],113%
same,z-score,[4]; [19],0.785
same,z-score,[4]; [20],-0.624
same,z-score,[4]; [21],-1.05
same,inhibition,[5],5.79% (inactive)
same,fluorescence slope,[6],-0.107 (active)
same,NADPH fluorescence slope,[7],-2e-06 (inactive)
same,slope,[8],0.0047 (inactive)
same,outcome,[9],inactive
same,inhibition,[10],5.16% (inactive) and -19.2% (inactive)
same,inhibition,[11],18% (inactive)
same,inhibition,[12],38% (inactive)
